# According to PubChem BioAssay AID2315 (National Center for Advancing Translational Sciences (NCATS), 2010):
# Among all 290,000 compounds or so, about 27,000 (9.3%) were called active. No stated cut-off is given here; in the data, active means inhibition mostly above about 28% (no sharp cut-off); inactive means mostly below about 43%. Many of the other results were omitted from the sample, so actives are more common in it than they were.
# Test: A qHTS for Small Molecule Inhibitors of Shiga Toxin; further: 0% is about no effect
# Details: Vero cells, Shiga toxin protein synthesis inhibition reporter; at 38.7 µM, active compounds read high
row,Compound,inhibition
1,CCOC(=O)Cc1csc(SCc2cc(=O)oc3cc(O)ccc23)n1,-5.09% (inactive)
2,Cc1ccc(-c2nc(-c3ccncc3)no2)c(C)c1,80.3% (active)
3,Cc1ccc(SCCC(=O)NC(C(C)C)C(C)C)cc1,-4.72% (inactive)
4,COc1ccc2nc(Nc3nc(-c4cc5ccccc5oc4=O)cs3)sc2c1,61.7% (inactive)
5,O=C(CN1C(=O)c2cccnc2Oc2ccc(Cl)cc21)Nc1ccc(F)cc1,-1.35% (inactive)
6,CCOC(=O)C1(Cc2ccc(Cl)cc2)CCN(C(=O)C2=NNC(=O)CC2)CC1,-6.2% (inactive)
7,Cc1cc2cc3c(cc2nc1SCC(=O)Nc1c(C)cccc1C)CCC3,-6.77% (inactive)
8,CC(Oc1cccc(Cl)c1)C(=O)NC1CC(C)(C)NC(C)(C)C1 (configuration not stated),-11.3% (inactive)
9,Cc1cc(C)n(CC(O)COc2ccc(C(C)(C)C)cc2)n1 (configuration not stated),-1.13% (inactive)
10,O=C(Cc1ccccc1)Nc1ccc(NC(=O)c2cccnc2)cc1,-11.9% (inactive)
11,CCOC(=O)C1CCN(C(=O)COc2cc(C)c(Br)c(C)c2)CC1,2.84% (inactive)
12,COC(=O)c1[nH]c2ccc(Br)cc2c1NC(=O)Oc1ccccc1,51.9% (active)
13,COc1cccc(Oc2ccc(N)cc2)c1,33.2% (active)
14,COc1ccc(CN2CCN(C(=O)CCC(=O)Nc3nnc(C(C)C)s3)CC2)cc1F,-3.9% (inactive)
15,CCOC(=O)c1c(S(=O)(=O)Nc2ccc(CN3CCC(C)CC3)cc2)c(C)n(C)c1C,-3.73% (inactive)
16,O=C(NC1CC1)c1ccc(-c2ccccc2)cc1,97.2% (active)
17,Cc1ccc2nc(COc3ccc(N(C)S(=O)(=O)c4ccccc4)cc3)cc(=O)n2c1,13.5% (inactive)
18,O=C(NC(=O)N1CCOCC1)c1ccccc1,6.72% (inactive)
19,CCOc1ccc(N(CC(=O)Nc2cccc(OC)c2)S(C)(=O)=O)cc1,28.6% (inactive)
20,O=C(NCCCn1ccnc1)C1CCCN(S(=O)(=O)c2cc(Cl)ccc2Cl)C1 (configuration not stated),-13% (inactive)
21,Cc1ccc(-c2nc(COC(=O)c3c(C)noc3C)cs2)cc1,104% (active)

row,Compound,inhibition
1,Cc1ccc(S(=O)(=O)N(CCCN(C)C)Cc2ccc3c(c2)OCO3)cc1,9.86% (inactive)
2,Oc1ccc(CNc2ccccc2O)cc1,120% (active)
3,COc1ccccc1OCc1nc2ccccc2s1,63.5% (active)
4,CCOC(=O)C(=O)Nc1nc(-c2ccccc2)c(CC)s1,-12% (inactive)
5,COc1ccc2oc(N)c(C=O)c(=O)c2c1,63.7% (inactive)
6,CN1CCN(CC(=O)Nc2cccc([N+](=O)[O-])c2)CC1,-12.8% (inactive)
7,CCOC(=O)CNc1nc(Cl)nc(Nc2ccccc2)n1,65.7% (active)
8,Cc1c(C=O)c2ccccc2n1CCOc1ccccc1,31.9% (inactive)
9,CCSc1ccccc1C(=O)Nc1ccc2c(c1)OCO2,45.1% (inactive)
10,CCNc1nc(-c2cc3ccccc3o2)cs1,83.5% (active)
11,CN(C)/C=C/C(=O)c1ccccc1F,30.4% (inactive)
12,COc1ccc(NC(=S)N2CCC(NC(=O)c3cccc(F)c3)CC2)cc1,-12.4% (inactive)
13,CC(=O)Nc1ccc(Oc2ccc3c(c2)C(=O)NC3=O)cc1,-7.33% (inactive)
14,CCOC(=O)c1cc2c(nc1NC(=S)Nc1ccccc1)CC(C)(CC)OC2 (configuration not stated),-8.83% (inactive)
15,Cc1ccc(C)c(NC(=O)NNC(=O)c2ccc3ccccc3c2O)c1,-2.25% (inactive)
16,Cc1ccc2c(c1)N(CC(=O)NCC1CCCO1)C(=O)CO2 (configuration not stated),40.5% (inactive)
17,CCOc1ccc(NC(=S)N2CCC(NC(=O)c3ccccc3)CC2)cc1,-10.8% (inactive)
18,COC(=O)CSc1nc2ccccc2c(=O)n1Cc1ccccc1,-8.77% (inactive)
19,Cc1cccc(NC(=O)NC(=S)NC(=O)c2ccccc2)c1,80.2% (active)
20,COc1cc(OC)cc(C(=O)N[C@H](C(=O)Nc2nc3ccccc3[nH]2)C(C)C)c1,-3.89% (inactive)
21,Cc1c(CCC(=O)N[C@@H](CC(C)C)C(=O)O)c(=O)oc2c(C)c3oc4c(c3cc12)CCCC4,-1.24% (inactive)

row,Compound,inhibition
1,Cn1cc(Cl)c(C(=O)NNC(=S)Nc2cccc(Cl)c2)n1,49.5% (active)
2,O=C(O)c1ccc(/C=N/NC(=O)c2ccc(Br)cc2)cc1,17.5% (inactive)
3,O=C(Nc1ccc(F)cc1)C1CCCN(S(=O)(=O)c2ccc(-n3cnnn3)cc2)C1 (configuration not stated),-10.1% (inactive)
4,CCc1ccc(C(=O)NC(=S)Nc2ccccc2N2CCOCC2)cc1,-5.58% (inactive)
5,CC1Cc2cc(/C(O)=C3\C(=O)C(=O)N(Cc4cccnc4)C3c3ccccc3F)ccc2O1 (configuration not stated),-7.46% (inactive)
6,COc1cccc2cc(C(=O)NCc3ccc(C)cc3)c(=N)oc12,15.9% (inactive)
7,O=C(CN1C(=O)c2cccnc2Oc2ccc(Cl)cc21)NCCc1ccccc1,3.75% (inactive)
8,Cn1c(=O)[nH]c(=O)c2c1[nH]c(=S)n2Cc1ccccc1,-6.6% (inactive)
9,CC(C)CC(CC(C)C)=NNC(=O)c1ccc(CSc2nncn2C)cc1,16% (inactive)
10,CCOc1ccc(NC(=O)C2CCN(C(=O)N3CCOc4ccccc43)CC2)cc1,7.11% (inactive)
11,O=C(Nc1cccc(Br)c1)c1ccc2snnc2c1,64% (active)
12,Cc1ccc(NC(=O)COc2ccc(/C=C3/NC(=O)NC3=O)cc2)cc1,8.39% (inactive)
13,Cc1cccc(N2C(=O)NC(=O)/C(=C\c3cnn(-c4ccccc4)c3)C2=O)c1,65.5% (active)
14,CCOC(=O)/C(C#N)=C/c1ccc(N2CCN(Cc3ccccc3)CC2)cc1,32.9% (inactive)
15,Cc1c(C(=O)N2CCCc3ccccc32)sc2nc(-c3ccccc3)cn12,21.5% (inactive)
16,COC(=O)c1ccc(OC(=O)c2cnccn2)cc1,-3.05% (inactive)
17,Cc1nonc1NC(=O)CSc1nc2ccccc2cc1C#N,41.1% (inactive)
18,O=S(=O)(Cc1cc(Cl)nc(-c2cccnc2)n1)c1ccccc1,40.3% (inactive)
19,CCc1ccc(CNC(=O)C2CCN(c3nnc(C)c4c(C)n(-c5ccc(C)cc5)nc34)CC2)cc1,-5.47% (inactive)
20,Cn1cnc2c1c(=O)n(Cc1ccccc1C#N)c(=O)n2C,-8.82% (inactive)
